# Assay results taken from PubChem BioAssay (NCI).
# Compounds without any hit were thinned out: in the full panel of roughly 83,000, 20% have a hit.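 In brief: 96-well plates, 48 h treatment, single concentration, percent growth endpoint.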 Values without a mark were called inactive. The source made the active and inactive calls. Rule for the calls: active = growth percent below 10; inactive = the rest.
# Tests used:
# Test in all cases: NCI-60 one-dose screen, 48 h (100 = growth as untreated, 0 = no growth, -100 = all killed)
# Details in all cases: 10 µM unless noted
# DU-145 prostate = test system: DU-145 prostate
# K-562 leukemia = test system: K-562 leukemia
# MALME-3M melanoma = test system: MALME-3M melanoma
# MDA-MB-231 breast = test system: MDA-MB-231 breast
# RXF 393 renal = test system: RXF 393 renal
# SF-268 CNS = test system: SF-268 CNS
# SF-295 CNS = test system: SF-295 CNS
# SF-539 CNS = test system: SF-539 CNS
# UACC-257 melanoma = test system: UACC-257 melanoma
# M14 melanoma = test system: M14 melanoma
# HCT-15 colon = test system: HCT-15 colon
# HT29 colon = test system: HT29 colon
# SNB-75 CNS = test system: SNB-75 CNS
# SNB-19 CNS = test system: SNB-19 CNS
# U251 CNS = test system: U251 CNS
# PC-3 prostate = test system: PC-3 prostate
# SK-MEL-5 melanoma = test system: SK-MEL-5 melanoma
# UACC-62 melanoma = test system: UACC-62 melanoma
# LOX IMVI melanoma = test system: LOX IMVI melanoma
# SK-MEL-28 melanoma = test system: SK-MEL-28 melanoma
Structure (SMILES),growth (DU-145 prostate),growth (K-562 leukemia),growth (MALME-3M melanoma),growth (MDA-MB-231 breast),growth (RXF 393 renal),growth (SF-268 CNS),growth (SF-295 CNS),growth (SF-539 CNS),growth (UACC-257 melanoma),growth (M14 melanoma),growth (HCT-15 colon),growth (HT29 colon),growth (SNB-75 CNS),growth (SNB-19 CNS),growth (U251 CNS),growth (PC-3 prostate) [%],growth (SK-MEL-5 melanoma),growth (UACC-62 melanoma),growth (LOX IMVI melanoma),growth (SK-MEL-28 melanoma)
CCOC(=O)c1sc2nc(-c3cc(OC)c(OC)c(OC)c3)nc(N3CCOCC3)c2c1C,48.3%,24.2%,9.78% (active),44.9%,32.3%,40.1%,40.3%,50.4%,51.7%,38.4%,29.1%,40.6%,56.2%,53.2%,36.2%,14.2,2.9% (active),15.7%,45.1%,42.2%
CCNC(=O)N1CCc2c(Cl)c3c(c(OC)c2[C@@H]1[C@H]1OCc2c1ccc(OC)c2OC)OCCO3,10.9%,10.4%,29.6%,43.2%,-39.8% (active),45.3%,8.12% (active),-41.3% (active),55.3%,1.38% (active),26.5%,13.3%,1.79% (active),30.8%,26.1%,20.8,11.4%,22.2%,27.5%,54.3%
CC(C)OC(=O)Nc1cc(F)c(F)cc1F,110%,111%,89.9%,103%,104%,101%,102%,96.2%,94.8%,93.7%,98.1%,99.3%,96.3%,102%,99.3%,99.8,102%,96.6%,109%,96%
Cc1ccc(-c2cc(O)c(-c3ccc(C)cc3C)cc2O)c(C)c1,80%,25.8%,115%,58.2%,67.5%,57.4%,65.7%,47.8%,79%,66.8%,29.5%,42.3%,45.9%,71.9%,38.2%,52.1,12.4%,54.8%,33.4%,85.2%
Cc1ccc(NC(=O)N[C@@H](Cc2cc(F)cc(F)c2)C(=O)N[C@@H]2C(=O)N3CCC[C@H]3C(=O)N3CCCC[C@H]3C(=O)N[C@@H](C)C(=O)N3C[C@H](C)C[C@H]3C(=O)O[C@H]2C)cc1,28.8%,14.3%,35%,4.01% (active),28.8%,28.8%,18.5%,48.6%,18%,34%,14.7%,30.3%,10.7%,22%,29.8%,16.1,10.8%,25.8%,38.2%,39.4%
CCOc1ccc(S(=O)(=O)Nc2ccc3c(c2)N(S(=O)(=O)CC)CCC3)cc1,89.6%,71.6%,100%,88.7%,86.2%,74.1%,59.2%,61.6%,85.4%,107%,89.9%,72.7%,64.8%,80.4%,61.8%,,74.9%,64.8%,83.4%,103%
Cc1ccccc1OC(=O)c1cccc(Cl)c1,126%,95.4%,97.3%,118%,113%,101%,122%,101%,111%,110%,104%,103%,86.2%,109%,129%,,103%,105%,98%,113%
COc1ccc(C(=O)CSc2nnc(-c3cc(-c4ccccc4)nc4ccccc34)o2)cc1,110%,103%,96.7%,98.7%,122%,100%,102%,106%,105%,105%,103%,113%,102%,94.3%,103%,,105%,98%,101%,109%
COc1ccc(/C=C(/C(=O)c2ccc(Cl)cc2)C(=O)C(F)(F)F)cc1,99.2%,92.1%,107%,110%,104%,96.8%,96.2%,108%,99.3%,120%,99%,82.1%,112%,93.5%,94.1%,,102%,96.4%,95.6%,106%
CCOC(=O)COc1ccc2c(c1)O/C(=C\c1ccc(O)cc1)C2=O,106%,106%,102%,117%,114%,94.2%,101%,102%,105%,103%,101%,108%,87.7%,102%,107%,,102%,98.9%,97.9%,
O=C(C[n+]1ccn(CC(OCc2ccc(Cl)cc2Cl)c2ccc(Cl)cc2Cl)c1)c1ccc(F)cc1 (stereo not drawn),-93.1% (active),-17.2% (active),-84.8% (active),-96.7% (active),-94.2% (active),-93.3% (active),-90.2% (active),-91.9% (active),-89.6% (active),-97.3% (active),75.7%,-73.8% (active),-99% (active),-95.9% (active),-81.7% (active),,-99.3% (active),-95.8% (active),-87.4% (active),-95.5% (active)
c1ccc(-c2n[nH]c(-c3ccccn3)n2)nc1,133%,104%,107%,116%,95.7%,140%,98.1%,106%,106%,111%,96.4%,108%,101%,99.5%,110%,,102%,104%,115%,149%
CCN(CCO)CCC(=O)c1ccc([N+](=O)[O-])cc1,103%,101%,102%,115%,106%,97%,103%,105%,105%,106%,101%,105%,93.2%,117%,98.1%,,100%,104%,98.5%,117%
C[C@H]1[C@H](C)CC[C@]2(C(=O)O)CC[C@]3(C)C(=CC[C@@H]4[C@@]5(C)C/C(=C/c6cccnc6)[C@H](O)C(C)(C)[C@@H]5CC[C@]43C)[C@H]12,5% [100 µM] (active),13.3% [100 µM],-24.2% [100 µM] (active),-17.6% [100 µM] (active),-13.3% [100 µM] (active),21.8% [100 µM],-27.3% [100 µM] (active),-42.1% [100 µM] (active),0.776% [100 µM] (active),1.69% [100 µM] (active),2.04% [100 µM] (active),-72.1% [100 µM] (active),-3.83% [100 µM] (active),3.05% [100 µM] (active),-57.2% [100 µM] (active),,-64.4% [100 µM] (active),-70.3% [100 µM] (active),-91.8% [100 µM] (active),-49.1% [100 µM] (active)
C1=C[C@H]2O[C@@H]1c1ccc3[nH]ccc3c12,116%,53.3%,102%,93.4%,92.5%,104%,103%,107%,91.6%,86.3%,78.8%,87.7%,83.4%,96.8%,103%,,90.4%,78.8%,100%,
